Assay results: PubChem BioAssay

Tests used:
[1] = system: Human papillomavirus type 1a protein E7 (residues 44-93); assay: small molecules binding HPV E7 44-93 – biochemical, small-molecule microarray, residues 44-93, 635 nm fluorescence, primary screen (AID 1108); conditions: fluorescence 635 nm, higher = more signal;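 further: E7 fragment applied at 1 µg/mL in TBST for 1 h at 4 C; score combines spot fluorescence with its signal to noise ratio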
[2] = hepatitis C replication reporter changes, two-sided – Huh7 cells, luciferase reporter, HCV replication inhibitor project, primary screen (AID 1109); conditions: Huh7 HCV replicon luciferase reporter, 48 h; higher = more signal;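 further: huh7 hepatoma cells harbouring a luciferase neomycin HCV replicon reporter; luciferase luminescence as measure of HCV replicon replication; test concentration not given here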
[3] = molecular target: Left-right determination factor 2 (Homo sapiens) (UniProt O00292); assay: small molecules binding LEFTY2 protein – biochemical, small-molecule microarray, 635 nm fluorescence scan, primary screen (AID 1110); conditions: higher = more signal
Chain of Left-right determination factor 2 (Homo sapiens) (O00292 whole entry, looked up): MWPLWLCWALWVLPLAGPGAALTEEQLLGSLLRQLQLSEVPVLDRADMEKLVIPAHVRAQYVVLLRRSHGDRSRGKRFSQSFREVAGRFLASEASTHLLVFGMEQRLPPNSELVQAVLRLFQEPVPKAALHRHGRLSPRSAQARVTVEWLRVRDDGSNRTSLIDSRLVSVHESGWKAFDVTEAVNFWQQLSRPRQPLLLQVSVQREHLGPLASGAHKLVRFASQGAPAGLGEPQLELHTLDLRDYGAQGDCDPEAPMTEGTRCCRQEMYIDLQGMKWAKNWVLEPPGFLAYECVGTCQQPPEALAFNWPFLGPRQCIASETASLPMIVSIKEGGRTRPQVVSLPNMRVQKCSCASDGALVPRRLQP

[4] = molecular target: Calmodulin-1 (Homo sapiens) (UniProt P0DP23); assay: small molecules binding calmodulin-1 with EGTA – biochemical, small-molecule microarray, Cy5-labelled CALM1, profiling panel (AID 1111); conditions: Cy5-CALM1 binding fluorescence, higher = more signal;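 further: labelled calmodulin applied in Tris saline Tween buffer holding calcium plus EGTA and DTT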
[5] = molecular target: Calmodulin-1 (Homo sapiens) (UniProt P0DP23); assay: small molecules binding Ca-loaded calmodulin-1 – biochemical, small-molecule microarray, Cy5-labelled CALM1, plus calcium, artefact control for SMM control-protein annotation, profiling panel (AID 1112); conditions: Cy5-CALM1 binding fluorescence, higher = more signal;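 further: score merges spot fluorescence with signal to noise from triplicate slides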
[6] = probe aWnt5a binding to arrayed compounds – biochemical, biotinylated probe, 635/667 nm fluorescence, primary screen (AID 1113); conditions: small-molecule microarray, higher = more signal;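 further: score merges 667 nm fluorescence intensity with signal-to-noise per printed feature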
[7] = probe aShh binding to arrayed compounds – biochemical, biotinylated probe, 635/667 nm fluorescence, primary screen (AID 1114); conditions: small-molecule microarray, higher = more signal;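 further: probe is biotin-labelled aShh protein from a stem cell growth factor screen; measures binding of labelled protein to compounds printed on the slide; score merges feature fluorescence at 667 nm with signal-to-noise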
[8] = probe aNog binding to arrayed compounds – biochemical, biotinylated probe, 635/667 nm fluorescence, primary screen (AID 1115); conditions: small-molecule microarray, higher = more signal;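 further: probe is biotinylated aNog protein used at 0.15 µg/mL for 1 h at 4 C; z-score combines 667 nm fluorescence of each spot with its signal to noise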
[9] = molecular target: Torsin-1A-interacting protein 1 (Homo sapiens) (UniProt Q5JTV8); assay: compound microarray binding of lysate hLAP1 – cell lysate, small-molecule microarray, COS7 lysate, 635/667 nm fluorescence, primary screen (AID 1116); conditions: 635 nm fluorescence, higher = more signal
Chain of Torsin-1A-interacting protein 1 (Homo sapiens) (Q5JTV8 whole entry, looked up): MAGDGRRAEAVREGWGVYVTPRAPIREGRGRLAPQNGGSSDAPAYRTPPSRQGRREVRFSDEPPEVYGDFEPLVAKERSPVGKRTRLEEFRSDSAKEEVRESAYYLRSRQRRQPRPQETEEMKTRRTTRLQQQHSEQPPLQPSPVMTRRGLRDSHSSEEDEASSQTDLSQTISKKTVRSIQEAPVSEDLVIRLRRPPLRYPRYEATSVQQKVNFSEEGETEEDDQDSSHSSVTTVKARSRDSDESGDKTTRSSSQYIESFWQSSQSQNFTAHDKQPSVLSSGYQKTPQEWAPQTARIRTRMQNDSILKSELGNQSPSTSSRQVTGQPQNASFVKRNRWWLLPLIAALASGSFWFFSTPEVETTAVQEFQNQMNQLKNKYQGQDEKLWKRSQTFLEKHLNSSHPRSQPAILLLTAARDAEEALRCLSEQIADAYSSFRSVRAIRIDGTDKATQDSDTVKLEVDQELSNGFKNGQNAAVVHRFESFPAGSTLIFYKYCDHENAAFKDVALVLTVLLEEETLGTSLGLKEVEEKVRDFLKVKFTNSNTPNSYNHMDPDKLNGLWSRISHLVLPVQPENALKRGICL

[10] = molecular target: Alpha-bungarotoxin (Bungarus multicinctus) (UniProt P60615); assay: compounds binding labelled alpha-BTX control protein – biochemical, small-molecule microarray, Alexa647 label, 635/667 nm fluorescence, artefact control for SMM control protein annotation, profiling panel (AID 1117); conditions: alpha-BTX-A647 binding fluorescence, higher = more signal
Chain of Alpha-bungarotoxin (Bungarus multicinctus) (P60615 whole entry, looked up): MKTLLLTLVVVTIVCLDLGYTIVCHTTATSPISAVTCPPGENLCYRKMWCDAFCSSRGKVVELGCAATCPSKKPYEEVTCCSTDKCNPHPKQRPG

| Structure (SMILES) | composite z-score [1] | z-score [2] | composite z-score [3] | composite z-score [4] | composite z-score [5] | composite z-score [6] | composite z-score [7] | composite z-score [8] | composite z-score [9] | composite z-score [10] |
| --- | --- | --- | --- | --- | --- | --- | --- | --- | --- | --- |
| COc1ccc(C(=O)Nc2cccc(CN3C(=O)[C@]4(O[C@H](CCn5cc(CCO)nn5)[C@@H]([Si](C)(C)c5ccc(OC)cc5)[C@@H]4C)c4ccccc43)c2)cc1 | 1.31 | -5.09 | 0.785 | 0.628 | -0.0319 | -0.0685 | -0.0769 | 0.0471 | 0.456 | 0.547 |
| O=C1[C@H]2C=C(I)[C@H](C[C@@H]2OCCCCO)[C@@]12CO2 | -0.417 | -2.55 | -0.244 | -0.754 | -0.749 | -0.128 | 0.133 | 0.109 | 0.452 | -0.132 |
| [N-]=[N+]=Nc1ccccc1[C@H]1OC(c2ccc(OCCCO)cc2)=N[C@@]1(CCS(=O)(=O)c1ccccc1)C(=O)NCc1ccccc1 | 1.46 | -0.242 | 0.565 | 0.937 | 0.338 | 0.153 | 0.0723 | -0.487 | 1.06 | 0.785 |
| O=C1C2C=CC(C(O)c3ccc4c(c3)OCO4)N(Nc3ccc([N+](=O)[O-])cc3)C2C(=O)N1c1ccccc1 (stereo not given) | 1.12 | -0.133 | 0.219 | -0.182 | -0.429 | -0.0445 | -0.0968 | -0.418 | -0.181 | 0.177 |
| COC(=O)[C@H](Cc1ccccc1)N[C@H](/C=C/C1CC1)[C@@H](O)Cc1ccccc1 | -0.636 | -1.02 | -0.276 | -0.595 | -1.08 | -0.237 | 0.14 | -0.34 | 0.627 | -0.696 |
| C=C(CCCC)C(=O)CC[C@@H](OC(C)=O)c1ccc(CO)o1 | 0.0497 | -1.21 | 0.523 | -0.854 | -1.12 | -0.18 | -0.206 | 0.0417 | 2.04 | -0.217 |
| COc1cc2c(cc1O)C(c1cccs1)N(Cc1cccc(OC(F)(F)F)c1)CC2 (stereo not given) | 1.14 | -1.75 | 0.0446 | 0.0759 | -0.194 | -0.0545 | -0.0709 | 0.0953 | 0.0117 | 0.422 |
| COCC(=C=CC[C@@H](O)c1ccc(OCCO)cc1)C[C@@H](O)c1ccccn1 | 0.518 | -1.24 | 0.33 | -0.336 | -0.125 | 0.0173 | 0.227 | -0.0184 | 0.407 | 0.338 |
| COC(=O)c1c2oc(c1C(=O)OC)C(=O)N[C@@H](C(C)C)Cn1cc(nn1)C1(CCCCC1)NC(=O)N[C@H](CO)CC2 | 0.218 | 1.48 | -0.05 | -0.346 | -0.403 | -0.0269 | -0.0769 | 0.621 | 0.764 | -0.216 |
| C=CCNC(=O)[C@@H]1[C@H]2C(=O)O[C@H](c3ccccc3)[C@H](c3ccccc3)N2[C@H](c2ccc(OCCO)cc2)[C@@]12C(=O)N(C(=O)OCCOC)c1ccc(C#CCNC(N)=O)cc12 | 0.79 | -0.635 | 0.735 | 0.597 | 0.386 | 0.0136 | 0.275 | -0.42 | 0.55 | 1.53 |
| C=CC[C@]1(C(=O)NCc2ccccc2)N=C(c2ccc(OCCCO)cc2)O[C@H]1c1ccccc1CN=[N+]=[N-] | 1.42 | -2.42 | 0.13 | 0.764 | 0.358 | -0.001 | -0.0146 | -0.516 | 0.854 | 0.361 |
| [N-]=[N+]=NCc1ccccc1[C@@H]1OC(c2ccc(OCCCO)cc2)=N[C@]1(CCS(=O)(=O)c1ccccc1)C(=O)N1CCOCC1 | 1.41 | -1.82 | -0.141 | 1.72 | 0.443 | 0.0357 | 0.0381 | 0.113 | 2 | 2.04 |
| CC(C)(C)OC(=O)CC[C@]1(C(=O)NCCN2CCOCC2)COC(c2ccc(OCCCO)cc2)=N1 | 1.42 | -0.464 | 0.051 | 0.762 | -0.23 | 0.0559 | -0.0066 | 0.951 | 1.27 | 0.791 |
| COc1ccccc1CN1C(=O)c2ccccc2[C@@]2(Cc3ccccc3N(CCCN(C)C)C2=O)[C@@H]1c1ccc(CO)cc1 | -0.0362 | -1.86 | 0.524 | -0.0574 | -0.688 | -0.165 | -0.282 | -0.273 | 0.0163 | -0.94 |
| CC1CC/C=C\[C@H]2OC34C=CCN(c5ccc6ccccc6c5)C(=O)[C@H]3N(CCO)C(=O)[C@@H]4C2C(=O)O1 (stereo not given in full) | -0.619 | -0.626 | -2.09 | -0.832 | -0.202 | -0.205 | 0.192 | 0.831 | 3.26 | -1.01 |
| COc1cc2c(cc1O)C=[N+](Cc1cc3c(cc1Br)OCO3)CC2 | -0.411 | -0.537 | -0.678 | -1.01 | -0.0978 | -0.16 | -0.16 | -0.492 | -0.479 | -2.64 |
| CCCCC(=C=CC[C@H](O)c1cccc(OCCO)c1)C[C@H](O)c1ccccn1 | -0.146 | -1.05 | 0.258 | 0.481 | -0.784 | -0.0239 | -0.13 | -0.23 | 0.0971 | -0.0891 |
| COC(=O)C(CC#Cc1ccc2c(c1)[C@]1(C(=O)N2)[C@H](c2ccccc2OCCO)N2[C@H](c3ccccc3)[C@H](c3ccccc3)OC(=O)[C@H]2[C@@H]1C(N)=O)C(=O)OC | 0.599 | -2.95 | -0.0862 | 1.33 | 0.116 | 0.349 | 0.679 | 2.29 | 1.21 | 2.45 |
| COC(=O)c1c(CC[C@@H](CO)NC(=O)N[C@H](Cc2ccccc2)Cn2cc(-c3ccccn3)nn2)oc(C(C)=O)c1C(=O)OC | 0.538 | -0.563 | -0.0385 | 0.475 | -0.556 | -0.124 | -0.304 | -0.158 | 1.79 | 1.08 |
| [N-]=[N+]=NCc1ccccc1[C@H]1OC(c2ccc(OCCCO)cc2)=N[C@@]1(Cc1ccccc1)C(=O)N1CCCCC1 | 1.37 | -2.55 | 0.198 | 1.23 | 0.0298 | 0.195 | -0.0243 | -0.768 | 0.249 | 1.43 |
| COc1ccc([Si](C)(C)[C@H]2[C@H](CC(=O)N3CCC[C@H]3CO)O[C@@]3(C(=O)N(Cc4cccc(N5CCOC5=O)c4)c4ccccc43)[C@@H]2C)cc1 | 1.23 | -2.44 | 1.05 | -0.133 | -0.834 | -0.124 | -0.0553 | 0.0258 | 0.368 | 1.58 |
| C=C(CCCC)/C(=C/C[C@@H](OC(C)=O)c1ccccc1OCCO)c1cc(C(=O)OC)ccc1OC | 0.129 | -2.13 | -0.346 | -0.421 | -0.798 | -0.124 | -0.0769 | 0.0459 | -0.107 | 1.15 |
| COCCCNC(=O)[C@@H]1c2ccccc2C(=O)N(Cc2ccccc2)[C@H]1c1ccc(CO)cc1 | 0.364 | -0.719 | 0.221 | -0.448 | 0.004 | 0.0215 | 0.131 | -0.69 | 1.32 | -0.222 |
| NC(=O)N1C(=O)C2C(C1=O)C1C=C(CCCO)C2C(C2CC2)N1Cc1cc2c(cc1Br)OCO2 (stereo not given) | -0.443 | -0.264 | -0.549 | 0.0653 | 0.357 | -0.12 | 0.0278 | -0.0065 | -0.111 | 0.515 |
| O=C1NC(=O)C2C1C=CC(C(O)C1CC=CCC1)N2Nc1ccccn1 (stereo not given) | -0.643 | -0.268 | 0.571 | -0.282 | -0.589 | -0.0643 | -0.147 | -0.0852 | 1.22 | -0.29 |
